Assay outcomes as filed in PubChem.
Yp Topo-I inh – Yersinia pestis topoisomerase I inhibitors, primary screen, biochemical, cleavage product accumulation, plate reader, single point; 0.064% of 360,000 active; activity, % at 10 µM; Y. pestis Topo-I cleavage product accumulation; in the data active = activity above about 50%, passing the limit was not always enough
Mtb BioA inh – M. tuberculosis BioA enzyme inhibitors, primary screen, biochemical, plate reader, single point, HTS; AID 602481, 2012; inhibition, % at 9.99 µM; 7,8-diaminopelargonic acid synthase BioA (Mycobacterium tuberculosis); purified M. tuberculosis BioA enzyme; 0.096% of 360,000 active; in the data active = inhibition above about 40%
PrP UTR inh – inhibition of PrP 5' UTR reporter expression; inhibition, % (concentration not given with the values); 0.35% of 340,000 active; AID 488862, 2010; cell-based PrP 5' UTR mRNA reporter, plate reader; in the data active = inhibition above about 52%; also: 0 = median of the neutral control wells
TcdB GH inh – TcdB glycohydrolase inhibitors, primary screen, biochemical, single point, plate reader; 0.24% of 350,000 active; Toxin B (Clostridioides difficile), P18177; inhibition, % at 9.99 µM; TcdB glycohydrolase enzymatic assay; in the data active = inhibition above about 10%
Target sequence (P18177 whole entry, looked up): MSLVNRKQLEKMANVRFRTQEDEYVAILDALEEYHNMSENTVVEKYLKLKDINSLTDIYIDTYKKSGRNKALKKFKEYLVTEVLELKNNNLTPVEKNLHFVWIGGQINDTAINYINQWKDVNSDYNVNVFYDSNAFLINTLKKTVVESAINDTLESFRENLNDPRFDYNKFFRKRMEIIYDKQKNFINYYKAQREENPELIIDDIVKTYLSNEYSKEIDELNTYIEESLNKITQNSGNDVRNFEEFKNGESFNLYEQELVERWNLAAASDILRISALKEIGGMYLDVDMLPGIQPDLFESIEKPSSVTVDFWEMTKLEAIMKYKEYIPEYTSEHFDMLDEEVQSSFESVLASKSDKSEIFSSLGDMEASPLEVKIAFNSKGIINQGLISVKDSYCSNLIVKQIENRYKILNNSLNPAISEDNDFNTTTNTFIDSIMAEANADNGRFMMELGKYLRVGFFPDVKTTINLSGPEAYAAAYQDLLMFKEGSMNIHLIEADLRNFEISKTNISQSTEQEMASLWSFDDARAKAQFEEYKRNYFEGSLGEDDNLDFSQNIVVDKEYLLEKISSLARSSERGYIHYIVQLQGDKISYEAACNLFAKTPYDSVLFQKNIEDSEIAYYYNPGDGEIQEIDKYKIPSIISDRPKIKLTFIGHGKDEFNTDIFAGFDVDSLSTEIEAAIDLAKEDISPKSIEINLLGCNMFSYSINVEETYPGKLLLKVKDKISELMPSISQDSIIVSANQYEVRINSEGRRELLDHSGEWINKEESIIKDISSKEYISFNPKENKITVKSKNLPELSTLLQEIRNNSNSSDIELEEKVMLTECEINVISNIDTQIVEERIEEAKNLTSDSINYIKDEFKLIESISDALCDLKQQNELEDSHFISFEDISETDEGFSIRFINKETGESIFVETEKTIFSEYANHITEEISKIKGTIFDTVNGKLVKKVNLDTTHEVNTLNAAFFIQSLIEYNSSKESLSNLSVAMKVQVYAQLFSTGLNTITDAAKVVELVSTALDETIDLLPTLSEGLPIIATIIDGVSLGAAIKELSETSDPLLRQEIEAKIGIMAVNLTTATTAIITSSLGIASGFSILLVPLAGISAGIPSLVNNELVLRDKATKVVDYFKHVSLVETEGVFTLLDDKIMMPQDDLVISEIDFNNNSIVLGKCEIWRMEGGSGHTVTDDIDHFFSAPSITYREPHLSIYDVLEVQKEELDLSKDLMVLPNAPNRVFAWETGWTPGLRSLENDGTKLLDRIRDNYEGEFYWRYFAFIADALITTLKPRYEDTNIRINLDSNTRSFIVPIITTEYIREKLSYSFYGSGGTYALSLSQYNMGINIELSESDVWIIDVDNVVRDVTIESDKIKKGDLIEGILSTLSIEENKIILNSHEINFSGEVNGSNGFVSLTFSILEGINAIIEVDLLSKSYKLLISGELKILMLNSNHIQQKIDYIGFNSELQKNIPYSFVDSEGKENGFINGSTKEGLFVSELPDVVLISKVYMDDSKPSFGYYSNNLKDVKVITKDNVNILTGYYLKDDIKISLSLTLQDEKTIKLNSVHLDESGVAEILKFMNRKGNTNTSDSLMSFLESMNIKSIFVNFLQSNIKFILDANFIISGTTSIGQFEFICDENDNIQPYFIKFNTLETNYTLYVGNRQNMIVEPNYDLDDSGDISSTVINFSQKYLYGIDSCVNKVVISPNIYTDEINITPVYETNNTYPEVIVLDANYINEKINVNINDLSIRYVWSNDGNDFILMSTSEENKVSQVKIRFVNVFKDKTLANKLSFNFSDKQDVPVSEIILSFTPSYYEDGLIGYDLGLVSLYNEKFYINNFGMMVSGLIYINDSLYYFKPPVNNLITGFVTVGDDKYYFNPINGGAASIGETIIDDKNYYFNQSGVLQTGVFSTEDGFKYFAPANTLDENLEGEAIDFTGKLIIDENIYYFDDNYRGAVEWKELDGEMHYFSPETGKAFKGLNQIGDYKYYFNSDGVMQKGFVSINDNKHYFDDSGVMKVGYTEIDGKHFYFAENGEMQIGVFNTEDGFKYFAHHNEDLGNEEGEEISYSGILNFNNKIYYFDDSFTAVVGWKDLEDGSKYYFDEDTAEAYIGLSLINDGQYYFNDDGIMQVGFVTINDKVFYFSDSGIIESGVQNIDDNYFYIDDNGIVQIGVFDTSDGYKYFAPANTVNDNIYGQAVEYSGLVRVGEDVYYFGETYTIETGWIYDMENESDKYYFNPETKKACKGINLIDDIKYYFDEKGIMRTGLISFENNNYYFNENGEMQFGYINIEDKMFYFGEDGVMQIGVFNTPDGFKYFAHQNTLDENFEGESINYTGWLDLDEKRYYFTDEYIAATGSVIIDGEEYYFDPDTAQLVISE
PrP 5UTR single – prion 5' UTR mRNA inhibition, cherry-pick retest | inhibition, % at 2.5 µM | 48% of 1,100 active | shares compounds with PrP UTR inh | cell-based prion protein 5' UTR reporter, plate reader; in the data active = inhibition above about 54%
An asterisk follows results filed as active. Rows were chosen to be rich in hits. Some 0.57% of all compounds tested hit in one or more screens of this group.

Screening COc1ccc(-c2ccc(=O)n(Cc3cc(=O)n4ccccc4n3)n2)cc1 returned Yp Topo-I inh 7, Mtb BioA inh 0, PrP UTR inh 66* and PrP 5UTR single 9.
For CCS(=O)(=O)Nc1ccc2c(c1)C(=O)N(C)[C@@H]1CC[C@@H](CC(=O)NC)O[C@@H]1CO2 the results were Mtb BioA inh -5 and TcdB GH inh 1.
CNC(=O)Oc1ccc(-c2cn3cc(C)ccc3n2)cc1 was read as Yp Topo-I inh -1, PrP UTR inh 57*, TcdB GH inh 3 and PrP 5UTR single 54*.
Screening Cc1ccc(/C=C2\SC(=S)N(CCCC(=O)NNC(=O)c3ccccc3O)C2=O)cc1 returned Yp Topo-I inh 0, Mtb BioA inh -2, PrP UTR inh 53*, TcdB GH inh 1 and PrP 5UTR single 75*.
Screening C[C@@H]1CN([C@@H](C)CO)C(=O)Cc2cc(NC(=O)CCN3CCOCC3)ccc2O[C@H]1CN(C)Cc1ccc(Oc2ccccc2)cc1 returned Mtb BioA inh -3 and TcdB GH inh -2.
For CCOC(=O)C1=CN(Cc2cccc(Br)c2)S(=O)(=O)N(C)C1C (stereo unspecified) the results were Yp Topo-I inh 41, Mtb BioA inh 0, PrP UTR inh 47 and TcdB GH inh 0.
For O=C(Nc1ccccc1F)N1CC(=O)N2[C@H](CO)[C@@H](c3ccc(-c4ccccc4)cc3)[C@@H]2C1 the results were TcdB GH inh 1.
`CCOC(=O)c1cnn(-c2ccccc2)c1NC(=O)CN1CCOCC1` gave Yp Topo-I inh 0, PrP UTR inh 74*, TcdB GH inh 1 and PrP 5UTR single -50.
`C[C@@H]1CN([C@H](C)CO)C(=O)c2cccc(NC(=O)c3nc4ccccc4s3)c2O[C@@H]1CN(C)C(=O)Nc1cccc2ccccc12` gave Mtb BioA inh -1 and TcdB GH inh 0.
`Cc1ccc2oc(/N=C(\N)NC(=O)C(C)(C)C)nc2c1` gave Yp Topo-I inh -2, Mtb BioA inh -1, PrP UTR inh 90*, TcdB GH inh 2 and PrP 5UTR single 85*.
Screening CCOc1ccc(/C=N/NC(=O)C2(O)c3ccccc3-c3ccccc32)cc1 returned Yp Topo-I inh 4, Mtb BioA inh -4, PrP UTR inh -13 and TcdB GH inh -10.
COC(=O)C1=C(C(=O)OC)SC2(S1)C(C(=O)OC)=C(C(=O)OC)Sc1c2ssc1=O was read as Yp Topo-I inh -6, PrP UTR inh 75*, TcdB GH inh 3 and PrP 5UTR single 72*.
For COc1ccc(OC)c(N/C(C)=C/C(=O)c2ccccc2)c1 the results were Yp Topo-I inh 13 and PrP UTR inh -94.
`CO[C@@H]1CN(C)C(=O)c2cc(NS(C)(=O)=O)ccc2OC[C@H](C)N(CC2CC2)C[C@H]1C` gave Mtb BioA inh 0 and TcdB GH inh 0.
Screening CCS(=O)(=O)c1ccc2oc(Nc3ccc(OC)cc3)nc2c1 returned Yp Topo-I inh -14, Mtb BioA inh 0, PrP UTR inh -29 and TcdB GH inh 9.
Screening O=C(O)Cc1sc(Nc2ccc(Cl)cc2)nc1-c1cccs1 returned PrP UTR inh 88*, TcdB GH inh 0 and PrP 5UTR single -24.
CCOC(=O)N1CCC(Nc2c(-c3ccc(C)c(C)c3)c(=O)c2=O)CC1 was read as Yp Topo-I inh 1, Mtb BioA inh 0, PrP UTR inh 73* and PrP 5UTR single -8.
CC(C)NC(=O)N[C@@H]1CC[C@@H](CC(=O)N2CCCCC2)O[C@H]1CO was read as Mtb BioA inh 4 and TcdB GH inh 0.
For Cc1cc(N)nc(=O)n1C1CC(O)C(CO)O1 (stereo unspecified) the results were Yp Topo-I inh 2, PrP UTR inh 59*, TcdB GH inh 1 and PrP 5UTR single -7.
Screening C=CCn1c(O)c(C=Nc2ccc(OC)cc2C)c(=O)[nH]c1=O returned Yp Topo-I inh 5, Mtb BioA inh -2, PrP UTR inh 55* and PrP 5UTR single 0.
For CC(/C=N/n1c(-c2ccc(C)cc2)n[nH]c1=S)=C\c1ccco1 the results were Yp Topo-I inh 6 and PrP UTR inh -12.
